D1 PAM: enhances dopamine response at the human D1 receptor. AID 504651. HEK293 TREx D1 cells, calcium flux, dopamine EC20 potentiation. P21728. actives 0.036% (n = 360,000). potentiation, % at 10 µM; in the data active = potentiation above about 30%; note: 0% is about no effect
USP2a block: inhibitors of human ubiquitin-specific protease USP2a; O75604; USP2 core, Ub-CHOP2 coupled fluorogenic reporter, 485/531; actives 0.01% (n = 330,000); AID 463254; Potency, µM (highest dose often 38.3 µM), inactives show at the top dose activity change, negative = inhibition, most hits filed as inhibitors;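 note: potency is the fitted concentration of half-maximal effect; plate controls were DMSO wells for no effect and full inhibition by NEM control for full effect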
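Deubiquitinase activity read as fluorescence (485/531 nm) after Ub-CHOP2 cleavage activates the enterokinase reporter on its substrate; USP2 core 10nM, Ub-CHOP2 and substrate 25nM each, 30min compound preincubation then 60min RT; data normalized to NEM, curves fitted.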
D1 antagonist: blocks dopamine activation of the human D1 receptor. P21728. HEK293 TREx D1 cells, calcium flux, dopamine EC80; active compounds read low. activity change, negative = inhibition, % at 10 µM. actives 3.2% (n = 360,000); in the data active = activity change below about -30%; note: % is set by controls: 0 for no effect and ±100 for the full control effect
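Allosteric or orthosteric antagonism assessed as attenuation of the calcium response to EC80 dopamine, added 180 s after compound, in induced HEK293 Trex D1 cells loaded with no-wash calcium dye.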
Eya2 inh: Eya2 (human) phosphatase inhibition. Potency, µM (highest dose often 76.9 µM), inactives show at the top dose activity, negative = inhibition, actives largely listed as inhibitors. actives 0.006% (n = 330,000). O00167. recombinant Eya2, OMFP fluorescence dephosphorylation (OMFP is methylfluorescein phosphate). AID 488837; note: potency is the fitted concentration of half-maximal effect; % is set by controls: 0 for no effect and ±100 for the full control effect
Target sequence (O00167 whole entry, looked up): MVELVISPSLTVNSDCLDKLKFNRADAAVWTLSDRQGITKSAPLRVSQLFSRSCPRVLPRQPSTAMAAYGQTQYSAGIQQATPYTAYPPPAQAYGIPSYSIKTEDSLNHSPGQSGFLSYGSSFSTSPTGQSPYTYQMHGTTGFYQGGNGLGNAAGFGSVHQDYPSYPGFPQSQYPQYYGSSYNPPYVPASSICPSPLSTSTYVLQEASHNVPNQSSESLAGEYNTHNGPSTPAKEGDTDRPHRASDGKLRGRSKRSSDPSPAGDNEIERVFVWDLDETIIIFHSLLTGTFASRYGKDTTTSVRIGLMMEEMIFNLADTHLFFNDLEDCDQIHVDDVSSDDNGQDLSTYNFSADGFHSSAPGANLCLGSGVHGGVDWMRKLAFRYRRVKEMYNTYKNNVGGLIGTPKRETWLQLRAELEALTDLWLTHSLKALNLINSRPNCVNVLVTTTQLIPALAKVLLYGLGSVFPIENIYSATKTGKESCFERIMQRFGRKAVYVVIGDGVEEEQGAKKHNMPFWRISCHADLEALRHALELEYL
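Eya2 protein (added as 0.2 uM solution) was preincubated with compound for 10 min at ambient temperature in 50 mM HEPES pH 7.5, 50 mM NaCl, 5 uM MgCl2, 0.05% BSA, 1 mM DTT. OMFP (added at 50 uM) then reacted 10 min; fluorescence read at 485/525 nm.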
D1 agonist: agonists of human D1 dopamine receptor. P21728. HEK293 T-REx D1 cells, calcium flux, agonist mode. activation, % at 2 µM. actives 1% (n = 360,000). AID 504660; in the data active = activation above about 30%; note: 0% is about no effect
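Tetracycline-induced HEK293 TREx D1 cells, force-coupled to calcium signalling, were dye-loaded with a no-wash calcium kit. Compound was pin-added after a 10 s baseline. Fluorescence was read kinetically at 1 cycle/s for 180 s, with calcium rises flagged as agonism.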
GALK inhibitor: inhibitors of human galactokinase; Purified GALK, Kinase-Glo residual ATP luminescence; Potency, µM (doses to about 57.5 µM), for inactives: top-dose activity change, negative = inhibition, hits mostly inhibitors; actives 0.007% (n = 270,000); AID 1868; note: potency is the fitted concentration of half-maximal effect; % is set by controls: 0 for no effect and ±100 for the full control effect
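5 nM enzyme, 35 uM ATP, 100 uM galactose, 20 mM HEPES pH8.0, 5 mM MgCl2; 1 h RT; residual ATP by Kinase-Glo Plus luminescence, qHTS format.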
An asterisk follows results filed as active; ! = not confirmed by another sample. Hits are enriched below; roughly 3.9% of the tested compounds scored in any of these assays. Unless noted, calls come from the whole dose curve; as a rule, active = well fitted inhibition curve with a large enough effect; inconclusive = small, poorly fitted or top-dose-only effect, or effect the other way; inactive = flat fitted curve, though single readings scatter.

For CCOc1cc(CNC(=O)c2cc(-c3ccc(Cl)s3)nc3ccccc23)ccc1OC the results were D1 PAM 1, D1 antagonist 11 and D1 agonist 1.
`CC(C)(C)/C(Cn1cncn1)=N\OC(=O)Nc1ccc(Cl)cc1` gave D1 PAM -7, USP2a block 1%, D1 antagonist -55*, Eya2 inh 0%, D1 agonist 5 and GALK inhibitor 2%.
For Cc1ccc(-c2nn(CC(=O)NC3CCCCC3)c3c2cnc2ccc(F)cc23)cc1C the results were D1 PAM -4, D1 antagonist -3 and D1 agonist -1.
For COc1cc(C(=O)Nc2ccc3[nH]c(=O)sc3c2)cc(OC)c1OC the results were D1 PAM 0, D1 antagonist 18 and D1 agonist 1.
Screening Cc1cc(C)cc(-n2c(C)cc(/C=N/NC(=O)CSc3ncccn3)c2C)c1 returned D1 PAM 7, USP2a block 0%, D1 antagonist 14, Eya2 inh 0%, D1 agonist 44* and GALK inhibitor -4%.
For O=c1c2cc(Br)ccc2nc(-c2cccc(C(F)(F)F)c2)n1O the results were D1 PAM 4, USP2a block 0%, D1 antagonist 3, Eya2 inh -2% and D1 agonist 62*.
Cc1cc(C(=O)CSc2cccc[n+]2[O-])c(C)n1-c1ccc(OC(F)F)cc1 was read as D1 PAM -8, USP2a block 3%, D1 antagonist -40*, Eya2 inh 10%, D1 agonist 8 and GALK inhibitor 1%.
Screening N#C/C(=C\Nc1ccc2c(c1)OCCO2)c1nc(-c2ccccc2)cs1 returned D1 PAM -8, USP2a block 3%, D1 antagonist -42*, Eya2 inh 1%, D1 agonist 0 and GALK inhibitor 0%.
Screening COC(=O)c1cc(S(=O)(=O)Nc2nn(C)c3ccccc23)oc1C returned D1 PAM -6, USP2a block 2%, D1 antagonist -4, Eya2 inh 15% and D1 agonist 0.
O=S(=O)(Cc1ccccc1)N1CCN(C/C=C/c2ccccc2)CC1 was read as D1 PAM -12, USP2a block 0%, D1 antagonist -33*, Eya2 inh -1%, D1 agonist 47* and GALK inhibitor -1%.
Screening Cc1cc(C)c2cc(C#N)c(N3CCCC3)nc2c1 returned D1 PAM -3, USP2a block -2%, D1 antagonist 1, Eya2 inh 6%, D1 agonist 3 and GALK inhibitor -5%.
Cc1ccnc(SCC(=O)Nc2sc3c(c2C#N)CCCC3)n1 was read as D1 PAM -7, USP2a block -1%, D1 antagonist -33*, Eya2 inh -8%, D1 agonist 16 and GALK inhibitor 0%.
`O=C(NCCCN1CCN(CCCNC(=O)c2cccc([N+](=O)[O-])c2)CC1)c1cccc([N+](=O)[O-])c1` gave D1 PAM 0, USP2a block 2%, D1 antagonist -30, Eya2 inh -4%, D1 agonist 0 and GALK inhibitor -3%.
For O=C(O)CCN(Cc1ccccc1)S(=O)(=O)c1ccc(Cl)cc1F the results were D1 PAM -2, USP2a block -1%, D1 antagonist -38*, Eya2 inh 26%, D1 agonist 2 and GALK inhibitor 12%.
Screening CC(C)CN1C2CCCC1CC(NC(=O)c1ccc([N+](=O)[O-])cc1)C2 (configuration not stated) returned D1 PAM -9, USP2a block 1%, D1 antagonist -48*, Eya2 inh -9%, D1 agonist 1 and GALK inhibitor 1%.
`O=c1c2[nH]c3ccccc3c2ncn1CCC1=CCCCC1` gave D1 PAM 5, USP2a block 0%, D1 antagonist 9, Eya2 inh 15%, D1 agonist -1 and GALK inhibitor 1%.
CCN(CC)c1ccc(C=C2C(=O)OC3(CCCCC3)OC2=O)cc1 was read as D1 PAM -3, USP2a block 1%, D1 antagonist 2, Eya2 inh -3%, D1 agonist 3 and GALK inhibitor 4%.
For CN(CCC#N)C(=O)COC(=O)c1ccc(Cl)cc1O the results were D1 PAM -4, USP2a block 4%, D1 antagonist -34*, Eya2 inh 4%, D1 agonist -1 and GALK inhibitor -1%.
NC(=O)c1ccc(-n2nnnc2Oc2ccccc2)cc1 was read as D1 PAM 2, USP2a block 2%, D1 antagonist -49*, Eya2 inh -4%, D1 agonist -2 and GALK inhibitor -2%.
Screening c1ccc(CCCCN2C(Nc3ccccc3)=NC[C@@H]2Cc2ccccc2)cc1 returned D1 PAM -10, USP2a block 2%, D1 antagonist 9, Eya2 inh -30% and D1 agonist 45*.
For CC(C)(C)OC(=O)N1CCC(c2c(C(=O)NCCc3ccccc3)cnn2-c2ccc(F)cc2)CC1 the results were D1 PAM -5, D1 antagonist 10 and D1 agonist 3.
For Cc1noc(/C=C/N(C)C)c1S(=O)(=O)N1CCCC(C(=O)NCc2ccccc2Cl)C1 (configuration not stated) the results were D1 PAM -4, USP2a block 8%, D1 antagonist -51*, Eya2 inh -5%, D1 agonist 2 and GALK inhibitor -2%.
Screening Cn1c(C(=O)NN)cc2cc(Oc3ccccc3)ccc21 returned D1 PAM -5, USP2a block 1%, D1 antagonist -46*, Eya2 inh -17%, D1 agonist 5 and GALK inhibitor -1%.
For CCC1(c2ccccc2)NC(=O)N(CC(=O)Nc2cc(S(=O)(=O)N3CCCCC3)ccc2N(C)C)C1=O (configuration not stated) the results were D1 PAM -3, USP2a block 4%, D1 antagonist -20, Eya2 inh -6% and D1 agonist 5.
`CC(C)[C@H](Nc1ccc(S(=O)(=O)N2CCOCC2)cc1[N+](=O)[O-])C(=O)OCC(=O)N(C(C)C)C(C)C` gave D1 PAM -3, USP2a block -5%, D1 antagonist -11, Eya2 inh 0%, D1 agonist 3 and GALK inhibitor 3%.
For COC1CCCN(Cc2cn(C)nc2-c2ccc(Oc3ccccc3)cc2)C1 (configuration not stated) the results were D1 PAM -2, USP2a block 10%, D1 antagonist -2, Eya2 inh 2%, D1 agonist 2 and GALK inhibitor -1%.
`CC(C)(CC(=O)O)CC(=O)Nc1ccc(Cl)c(Cl)c1` gave D1 PAM -3, USP2a block -7%, D1 antagonist -58*, Eya2 inh 1%, D1 agonist 1 and GALK inhibitor -4%.
COC(=O)c1ccc(COn2nnc3ccccc32)cc1 was read as D1 PAM -5, USP2a block 2%, D1 antagonist -35*, Eya2 inh -3%, D1 agonist 4 and GALK inhibitor 12%.

Assay outcomes (PubChem BioAssay)
